# Data reported in the supplement of paper PMC6992640.
# Tested on: UCD52 (cells of a triple-negative basal-like breast cancer xenograft)
# Experiment: cell viability of combination (% of vehicle); higher = less cytotoxic
# Details: 1 µM; 72 h; partner dose: 10 nM
# Method: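 PDX cells were treated for 72 h with each drug at 1 µM plus carfilzomib (10 nM; 100 nM for WHIM2). Luciferase viability is expressed as percent of vehicle.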
row,SMILES,cell viability of combination
1,CC(C)C[C@H](NC(=O)[C@H](Cc1ccccc1)NC(=O)c1cnccn1)B(O)O [Bortezomib] + CC(C)C[C@H](NC(=O)[C@H](CCc1ccccc1)NC(=O)CN1CCOCC1)C(=O)N[C@@H](Cc1ccccc1)C(=O)N[C@@H](CC(C)C)C(=O)[C@@]1(C)CO1 [Carfilzomib],15.5
2,Cc1c(C(=O)NN2CCCCC2)nn(-c2ccc(Cl)cc2Cl)c1-c1ccc(Cl)cc1 [Rimonabant] + CC(C)C[C@H](NC(=O)[C@H](CCc1ccccc1)NC(=O)CN1CCOCC1)C(=O)N[C@@H](Cc1ccccc1)C(=O)N[C@@H](CC(C)C)C(=O)[C@@]1(C)CO1 [Carfilzomib],63
3,CC(C)(C)c1ccc(C(O)CCCN2CCC(C(O)(c3ccccc3)c3ccccc3)CC2)cc1 (stereo not drawn) [Terfenadine] + CC(C)C[C@H](NC(=O)[C@H](CCc1ccccc1)NC(=O)CN1CCOCC1)C(=O)N[C@@H](Cc1ccccc1)C(=O)N[C@@H](CC(C)C)C(=O)[C@@]1(C)CO1 [Carfilzomib],64.9
4,Nc1ccn(C2OC(CO)C(O)C2O)c(=O)n1 (stereo not drawn) [Cytarabine] + CC(C)C[C@H](NC(=O)[C@H](CCc1ccccc1)NC(=O)CN1CCOCC1)C(=O)N[C@@H](Cc1ccccc1)C(=O)N[C@@H](CC(C)C)C(=O)[C@@]1(C)CO1 [Carfilzomib],68.3
5,CCC(NC(=O)C(C)NC)C(=O)N1CC(O)CC1Cc1c(-c2[nH]c3cc(F)ccc3c2CC2CC(O)CN2C(=O)C(CC)NC(=O)C(C)NC)[nH]c2cc(F)ccc12 (stereo not drawn) + CC(C)C[C@H](NC(=O)[C@H](CCc1ccccc1)NC(=O)CN1CCOCC1)C(=O)N[C@@H](Cc1ccccc1)C(=O)N[C@@H](CC(C)C)C(=O)[C@@]1(C)CO1 [Carfilzomib],43
6,O=C(O)c1cc(O)c(O)c(O)c1 [Gallic acid] + CC(C)C[C@H](NC(=O)[C@H](CCc1ccccc1)NC(=O)CN1CCOCC1)C(=O)N[C@@H](Cc1ccccc1)C(=O)N[C@@H](CC(C)C)C(=O)[C@@]1(C)CO1 [Carfilzomib],60.9
7,C=CC(=O)N1CCC(Oc2cc3c(Nc4ccc(Cl)c(Cl)c4F)ncnc3cc2OC)CC1 [Poziotinib] + CC(C)C[C@H](NC(=O)[C@H](CCc1ccccc1)NC(=O)CN1CCOCC1)C(=O)N[C@@H](Cc1ccccc1)C(=O)N[C@@H](CC(C)C)C(=O)[C@@]1(C)CO1 [Carfilzomib],28.9
8,Cc1ccc(-n2[nH]c(C)c(NN=C3C=CC=C(c4cccc(C(=O)O)c4)C3=O)c2=O)cc1C [Eltrombopag] + CC(C)C[C@H](NC(=O)[C@H](CCc1ccccc1)NC(=O)CN1CCOCC1)C(=O)N[C@@H](Cc1ccccc1)C(=O)N[C@@H](CC(C)C)C(=O)[C@@]1(C)CO1 [Carfilzomib],58.8
9,COc1ccc(C[C@H](N)C(=O)N[C@@H]2[C@H](O)[C@H](n3cnc4c(N(C)C)ncnc43)O[C@@H]2CO)cc1.Cl.Cl [Puromycin dihydrochloride] + CC(C)C[C@H](NC(=O)[C@H](CCc1ccccc1)NC(=O)CN1CCOCC1)C(=O)N[C@@H](Cc1ccccc1)C(=O)N[C@@H](CC(C)C)C(=O)[C@@]1(C)CO1 [Carfilzomib],13.8
10,CC1=CC(=O)c2ccccc2C1=O [Menadione] + CC(C)C[C@H](NC(=O)[C@H](CCc1ccccc1)NC(=O)CN1CCOCC1)C(=O)N[C@@H](Cc1ccccc1)C(=O)N[C@@H](CC(C)C)C(=O)[C@@]1(C)CO1 [Carfilzomib],62
11,CCCCCCCCc1ccc(CCC(N)(CO)CO)cc1.Cl [Fingolimod (FTY720)] + CC(C)C[C@H](NC(=O)[C@H](CCc1ccccc1)NC(=O)CN1CCOCC1)C(=O)N[C@@H](Cc1ccccc1)C(=O)N[C@@H](CC(C)C)C(=O)[C@@]1(C)CO1 [Carfilzomib],61.5
12,Oc1c(Cl)cc(Cl)c2cccnc12 [Chloroxine] + CC(C)C[C@H](NC(=O)[C@H](CCc1ccccc1)NC(=O)CN1CCOCC1)C(=O)N[C@@H](Cc1ccccc1)C(=O)N[C@@H](CC(C)C)C(=O)[C@@]1(C)CO1 [Carfilzomib],62.4
13,Cc1nc(NC(=O)N2CCCC2C(N)=O)sc1-c1ccnc(C(C)(C)C(F)(F)F)c1 (stereo not drawn) + CC(C)C[C@H](NC(=O)[C@H](CCc1ccccc1)NC(=O)CN1CCOCC1)C(=O)N[C@@H](Cc1ccccc1)C(=O)N[C@@H](CC(C)C)C(=O)[C@@]1(C)CO1 [Carfilzomib],42.3
